We go through ten compounds from PubChem BioAssay (NCI).

What all share (assay): NCI-60 one-dose screen, 48 h (100 = growth as untreated, 0 = no growth, -100 = all killed)
What all share (details): 10 µM unless noted

Assay [1] has as its system SR leukemia.
Assay [2] deals with OVCAR-8 ovarian.
In assay [3] the test system is OVCAR-5 ovarian.
In assay [4] the test system is OVCAR-4 ovarian.
Assay [5] deals with SK-OV-3 ovarian.
Assay [6] has as its system OVCAR-3 ovarian.
The subject of assay [7] is HS 578T breast.
Assay [8] concerns NCI/ADR-RES ovarian.
Assay [9] has as its system T-47D breast.
In assay [10] the test system is BT-549 breast.
Assay [11] has as its system MDA-MB-435 melanoma.
For assay [12], the system named is SW-620 colon.
In assay [13] the test system is MCF7 breast.
Assay [14] concerns HCT-116 colon.
The test system of assay [15] is HCC-2998 colon.
In assay [16] the test system is KM12 colon.

The structures appear in SMILES notation. This is part of a sample that, as a whole, favours compounds with a hit. Of some 83,000 tested, about 20% had one in any assay.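 Note: values are percent growth. 100 is the growth of untreated cells, values between 100 and 0 indicate rising inhibition; between -100 and 0 indicates cell death.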 A number with no mark means an inactive call. Active and inactive are the calls of the source. Rule for the calls: active = growth percent below 10; inactive = the rest.

Take `CCOC(=O)c1cn2ncnc(Oc3ccc(NC(=O)NCCN4CCOCC4)c(Cl)c3)c2c1C`: the growth was 105% in assay [1]; 101% in assay [2]; 96.4% in assay [3]; 96.3% in [4]; 92.2% in [5]; 105% in assay [6]. For the same compound, the growth in assay [7] was 91.4%; in [8], 101%; in assay [9], 80.6%; in [10] it was 96.5%; in [11], 97.3%; in assay [12] it was 94.1%. Also, the growth in assay [13] is 88.5%; in [14], 94.7%; in [15] it was 110%; in [16] it was 103%.
In the case of `COc1ccc2c(c1)C(C)Cc1c(ncnc1-n1c(C)nc3ccccc31)N2C` (centres undefined), the growth was 4.92% (active) in [1]; 38.8% in [2]; 78.3% in assay [3]; 58.6% in assay [4]; 31.5% in assay [5]; 5.47% (active) in assay [6]. Besides, the growth was 2.46% (active) in assay [7]; 5.75% (active) in assay [8]; 36.6% in assay [9]; 51.7% in assay [10]; -30.7% (active) in assay [11]; 12% in assay [12]. Besides, the growth in assay [13] was 15.4%; in assay [14] it was 36.3%; in assay [15] it was 41.3%; in assay [16] it was 28.7%.
On to `Cc1ccc2sc3c(NCCN)nc4ccccc4c3c(=O)c2c1`, for which the growth in assay [1] is -13.4% (active); in assay [2] it was 80.1%; in assay [3], 97%; in assay [4] it was 67%; in assay [5], 88.4%; in [6], 63%. For the same compound, the growth was 85% in [7]; 80.5% in assay [8]; 65.6% in [9]; 88.1% in assay [10]; 46.2% in assay [11]; -61.9% (active) in assay [12]. Moreover, the growth was 47.9% in [13], 7.89% (active) in assay [14], -33% (active) in [15] and 14.1% in assay [16].
With `COc1cccc(/C=C2\C=C(c3ccccc3)N(Cc3ccccc3)C2=O)c1`, the growth in assay [1] was 10.9%; in assay [2], 68%; in assay [3] it was 92.8%; in [4], 71.9%; in [5] it was 42%; in assay [6] it was 59.3%. Further, the growth in assay [7] is 42%; in assay [8] it was 51.3%; in assay [9], 59.8%; in assay [10], 69.7%; in [11], -32.3% (active); in assay [12], 43.5%. Further, the growth in assay [13] is 32.5%; in assay [14] it was 48.3%; in assay [15], 66.6%; in assay [16], 53.4%.
Take `Clc1ccc2c(c1)N(CCCN1CCCC1)c1ccccc1S2`: the growth in assay [1] was -30.1% (active); in assay [2] it was 77.1%; in [3], 53.8%; in assay [4] it was 53.6%; in [5], 37.2%; in assay [6], 44%. In addition, the growth in [7] is 42.6%; in [9] it was 57.8%; in assay [10], 66.5%; in [11], -35.9% (active); in assay [12], 26.2%; in assay [13], 6.29% (active). In addition, the growth in assay [14] was 26.5%; in assay [15] it was 32%; in assay [16], 44.6%.
Consider `CNCCCNc1nc2ccccc2c2c(=O)c3cc(F)ccc3sc12`, for which the growth in [1] was -35.9% (active); in [2], 28%; in assay [3], 66.3%; in assay [4], 19.9%; in assay [5], 75.4%; in assay [6], -1% (active). Further, the growth in [7] is 37.8%; in [8], 21.4%; in [9] it was 22.4%; in assay [10], 86.7%; in assay [11], -85.3% (active); in assay [12], -71.4% (active). The growth in assay [13] is -44.8% (active); in assay [14] it was -67% (active); in [15], -88.3% (active); in assay [16], -44.4% (active).
With `CC/C=C\C[C@@H](O)C/C=C1/C(=O)C=C[C@H]1C/C=C\CCCC(=O)OC`, the growth in assay [1] was -17.5% (active); in assay [2], -6.75% (active); in assay [3] it was 54.1%; in assay [4], 44.9%; in assay [5] it was 99.3%; in [6] it was -2.32% (active). Also, the growth was 21% in assay [7]; 10.6% in [8]; 15.6% in assay [9]; -6.09% (active) in assay [10]; 1.93% (active) in assay [11]; -15.9% (active) in [12]. The growth in assay [13] is 9.31% (active); in [14] it was -47.1% (active); in assay [15] it was -88.1% (active); in assay [16], -58.2% (active).
Consider `COc1cc2oc(-c3ccc(O)cc3)cc(=O)c2c(O)c1-c1c(OC)cc(O)c2c(=O)cc(-c3ccc(O)cc3)oc12`, for which the growth in assay [1] is 5.09% (active); in assay [2], 28.1%; in assay [3] it was 101%; in assay [4] it was 67.8%; in assay [5], 37.5%; in assay [6], 29.3%. Also, the growth was 17.5% in assay [7]; 79.6% in assay [8]; 82.8% in assay [9]; 46.7% in assay [10]; 1.08% (active) in assay [11]; 25.2% in assay [12]. In addition, the growth was 38% in assay [13], 20.5% in [14], 72.5% in assay [15] and 43.4% in [16].
As for `COc1cccc(Cc2cc(-c3ccccc3)nn(CC(=O)c3ccccc3)c2=O)c1`, the growth was 0.342% (active) in [1]; 58.7% in assay [2]; 96.4% in assay [3]; 69.5% in assay [4]; 89.6% in assay [5]; 64.9% in assay [6]. Moreover, the growth was 66.9% in assay [7]; 57.2% in assay [8]; 72.5% in assay [9]; 64.5% in [10]; 61.2% in [11]; 55.1% in assay [12]. Further, the growth is 45.9% in assay [13], 68.9% in assay [14], 84.7% in assay [15] and 57.8% in assay [16].
As to `CC/C=C\C[C@@H]1C/C=C2/C(=O)C=C[C@H]2C/C=C\CCCC(=O)O1`, the growth was -30.3% (active) in assay [1]; 4.94% (active) in assay [2]; -32.8% (active) in assay [3]; 5.92% (active) in assay [4]; -8.9% (active) in assay [5]; -95.4% (active) in assay [6]. For the same compound, the growth in assay [7] is -1.47% (active); in assay [8], 10.9%; in [9] it was 10.3%; in [10] it was -55.7% (active); in [11], -59.1% (active); in [12], -65.1% (active). For the same compound, the growth in [13] was -9.37% (active); in [14], -93.5% (active); in [15], -83.3% (active); in assay [16], -92.3% (active).
